# LDHA block: LDHA (human) enzyme inhibition; 0.15% of 480,000 active; P00338; purified LDHA, NADH/diaphorase-resazurin fluorescence; stronger effect = lower value; AID 1347041; activity change, % (values are at about 110 or 230 µM); in the data active = activity change below about -30%; inconclusive = mostly about -25% to -30%;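 also: plate controls were DMSO wells for no effect and wells without enzyme for full effect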
#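 Human LDH5 (2 nM) was incubated with 0.06 mM NADH and 0.2 mM pyruvate for 5 min at room temperature in Tris pH 7.4. Remaining NADH was coupled through diaphorase/resazurin, and resorufin fluorescence was read at 0 and 20 min.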
# IDH1 R132H inh: inhibitors of human mutant IDH1 R132H; AID 602179; IDH1-R132H enzyme, NADPH consumption, diaphorase/resazurin fluorescence; Potency, µM (titrated, usually from 76.6 µM), without a hit: at the highest dose activity change, negative = inhibition, hits mostly inhibitors; 0.093% of 390,000 active; also: potency is read from the fitted curve at half-maximal effect; % is scaled to controls: 0 for no effect and ±100 for the full control effect; nearly all actives have a fitted effect of over 65% in size
# Target sequence (O75874 whole entry R132H, stated change not applied): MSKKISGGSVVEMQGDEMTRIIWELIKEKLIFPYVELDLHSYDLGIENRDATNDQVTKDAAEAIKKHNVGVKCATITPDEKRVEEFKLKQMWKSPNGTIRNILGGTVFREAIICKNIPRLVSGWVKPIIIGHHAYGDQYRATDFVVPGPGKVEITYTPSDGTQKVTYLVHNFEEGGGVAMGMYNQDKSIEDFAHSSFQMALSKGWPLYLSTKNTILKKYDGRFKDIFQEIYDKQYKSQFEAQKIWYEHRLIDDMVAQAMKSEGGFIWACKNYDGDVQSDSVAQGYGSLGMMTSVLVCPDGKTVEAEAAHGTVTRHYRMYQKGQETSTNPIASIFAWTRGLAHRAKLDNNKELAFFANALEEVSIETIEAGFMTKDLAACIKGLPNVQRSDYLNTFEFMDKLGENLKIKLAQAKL
#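 IDH1-R132H (0.5 ug/mL) preincubated 30 min with compound, then NADPH (0.016 mM) and alpha-KG (2 mM) added; 80 min at RT, pH 7.5. Remaining NADPH coupled via diaphorase/resazurin to fluorescence (540/590 nm); concentration-response curves normalized to no-enzyme control.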
# RGS4 inh: blocks human RGS4-accelerated GTP hydrolysis; P49798; Transcreener GDP fluorescence polarization, RGS4-accelerated GTP hydrolysis; Potency, µM (highest dose often 114 µM), without a hit: at the top dose activity change, negative = inhibition, usual class: inhibitors; 0.039% of 390,000 active; AID 504845; also: potency is read from the fitted curve at half-maximal effect; % is scaled to controls: 0 for no effect and ±100 for the full control effect; nearly all actives have a fitted effect of over 75% in size
# Target sequence (P49798 whole entry, looked up): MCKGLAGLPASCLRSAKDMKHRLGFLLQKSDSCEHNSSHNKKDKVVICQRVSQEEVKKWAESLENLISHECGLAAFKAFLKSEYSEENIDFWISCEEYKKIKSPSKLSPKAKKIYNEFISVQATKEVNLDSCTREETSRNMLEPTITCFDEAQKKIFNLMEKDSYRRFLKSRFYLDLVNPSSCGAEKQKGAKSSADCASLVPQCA
#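 MLSMR compounds (23 nl, pin-transferred) preincubated 10 min at room temperature with a 500nM (2x) first reagent, then RGS4 at 900nM (2x) plus Transcreener GDP mix added; fluorescence polarization (620/688 nm) read before and after 90 min at 30 °C.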
# ClpP mod: qHTS Assay for Activators of ClpP; ATP-dependent Clp protease proteolytic subunit (Bacillus subtilis (strain 168)), P80244; purified B. subtilis ClpP, FRET peptide cleavage, 20 min; Potency, µM (series often up to 57.5 µM), without a hit: at the top dose activity change, negative = active; 1.9% of 340,000 active; AID 651965, 2013; active = well fitted falling curve with a large enough effect; inconclusive = small, poorly fitted or top-dose-only effect; inactive = no such curve, though single readings can be large or run the other way; also: potency is read from the fitted curve at half-maximal effect; the source files actives as falling curves though it sought activators and does not explain the sign; nearly all actives have a fitted effect of over 65% in size
#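 Purified B. subtilis ClpP, 10 microg/mL final in Tris/HCl pH8 with KCl, BSA, glycerol and Tween-20, cleaved an Abz/nitrotyrosine-quenched decapeptide. Fluorescence (ex 320, em 430) was read at 0 and 20 min at room temperature. Delta was normalized to 5.8 microM ADEP and DMSO/no-enzyme controls.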
# S-ASM inh: human S-ASM enzyme inhibition | P17405 | placental ASM, HMU-PC fluorogenic substrate, 60 min | Potency, µM (titrated, usually from 57.5 µM), inactives show at the highest dose activity change, negative = inhibition, actives largely listed as inhibitors | 0.006% of 340,000 active | AID 504937; also: potency is read from the fitted curve at half-maximal effect
#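 Fluorogenic HMU-PC substrate (9 uM final) is turned over by placental ASM in 60 min at 37 C after a 10 min compound preincubation. Reaction ended by alkaline stop (pH 10), with fluorescence read at 386/447 nm.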
# Mito fusion yeast: inhibitors of mitochondrial division or activators of mitochondrial fusion; S. cerevisiae fusion-defective mutant growth rescue, CellTiterGlo 48 h; Potency, µM (series often up to 46.1 µM), inactives show top-dose growth rescue (activation), hits mostly activators; 0.23% of 320,000 active; AID 485298; also: potency is read from the fitted curve at half-maximal effect; % of control where 0% means no effect; nearly all actives have a fitted effect of over 45% in size
#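 Growth-rescue viability read-out: after 48 h at the non-permissive 37C in glycerol/ethanol YPEG, yeast mitochondrial fusion mutants are measured by CellTiterGlo luminescence; compounds (23 nl pinned per well) restoring growth score as division inhibitors or fusion activators.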
# * = called active by the depositor; i = inactive; ? = inconclusive; . = no result given; ! = a repeat was not active; [ ] = remark or other dose. This is one part of a sample in which hits are shown more often than they occur. Unless noted, calls follow the shape of the dose curve; as a rule, active = well fitted curve in the direction sought with a large enough effect; inconclusive = small, poorly fitted or top-dose-only effect, or another doubt; inactive = no such curve, though single readings can be large; an effect the other way counts as inactive or inconclusive.
SMILES,LDHA block,IDH1 R132H inh,RGS4 inh,ClpP mod,S-ASM inh,Mito fusion yeast
CNc1nc(Nc2ccc(C)c(C)c2)c2cnn(C)c2n1,-5,.,.,.,.,.
Cc1cc(-n2c(C)cc(C(=O)CSc3nc(N)cc(=O)[nH]3)c2C)no1,-2,-13%,16%[56.9 µM],-2%,-2%,1%
Cc1ccc(S(=O)(=O)N(C)CCN(C)c2nc(-c3cccs3)nc3ccccc23)cc1,-11,.,2%,32µM*,.,.
c1ccc(-c2ccc(-c3nc(-c4cccnc4)no3)cc2)cc1,-10,-7%,0%,14µM*,-2%,1%
COc1ccccc1NC(=O)N1CCN(c2ccccn2)CC1,-3,0%,-2%,4%,-1%,-1%
COc1ccc(OCc2ccc(-c3nc(C#N)c(N4CCC(C(N)=O)CC4)o3)o2)cc1,3,10%,-5%,35µM*,.,.
COc1ccccc1NC(=O)c1ccc(CN2C(=O)C(C)=C(c3ccc(C)c(C)c3)S2(=O)=O)cc1,3,.,-48%,-5%,.,.
Cc1c(C#N)c(N)nc2c3c(sc12)NC(=O)CC3c1ccccc1 (stereo not given),-31*!,8%,9%,-27%,i,3%
CC12CCC(=O)N1c1c(sc3nc(N4CCOCC4)c4c(c13)CCCC4)C(=O)N2 (stereo not given),1,9%,0%,25µM*,i,-4%
Cc1c(C(=O)c2ccc(Cl)cc2Cl)cnc2cc3c(cc12)OCO3,-6,3%,-43%[56.9 µM],-2%,-14%,13µM*
O=C(N/N=C/c1cn(-c2cccs2)nc1-c1ccccc1)c1ccccc1Cl,-5,-17%,5%,22µM*,?,18µM*
Cc1c(C)n(-c2cccc(Cl)c2)c2ncnc(Cl)c12,12,.,.,.,.,.
O=C(COc1ccc(Br)cc1CO)Nc1ccccc1F,-7,2%,20%,10µM*,-8%,2%
Cc1ccc(NC(=O)Cc2nc(CSc3nncn3-c3cc(C)ccc3C)cs2)cc1,-2,.,.,.,.,.
O=C(CCSc1nnc2ccccn12)Nc1ccc(F)cc1,-3,9%,-3%,28µM*,0%,-2%
CC(=O)N1N=C(c2ccc(Br)cc2)OC12CCCC2,-1,4%,7%,1%,0%,-6%
Cn1ncc(Cl)c1C(=O)N1CCN(c2ccccc2)CC1,-14,2%,-28%,1%,4%,3%
CN(Cc1nc2ccsc2c(=O)[nH]1)C(=O)COc1cccc(F)c1,22,.,.,.,.,.
COc1ccc2[nH]c(C)c(CN3CCC(C)CC3)c(=O)c2c1,-2,9%,1%,10µM*,-2%,-3%
C/C=C/Oc1ccc(C(=O)/C(=C\c2cccnc2)c2nc3ccccc3o2)cc1,6,.,.,.,.,.
Cc1cccn2cc(-c3ccc(S(=O)(=O)N4CCCCC4)cc3)nc12,-2,-3%,1%,.,-1%,-4%
CN(C)c1ccc(/C=N/NC(=S)NCc2ccccc2)cc1,2,1%,-17%[11.4 µM],18µM*,319%,-4%
CCn1cc(C(=O)NCc2cccc(F)c2)c(=O)c2cc(F)c(N3CCN(C(=O)c4ccco4)CC3)cc21,-2,-1%,?,25µM*,-5%,21%
Cc1csc2ncc(C(=O)NCc3ccco3)c(=O)n12,-4,-2%,-6%,20µM*,3%,2%
CCN1CCN(c2cc3c(cc2F)c(=O)c(S(=O)(=O)c2ccc(OC)cc2)cn3CC)CC1,-6,6%,18%,7.9µM*,.,.
SMILES,LDHA block,IDH1 R132H inh,RGS4 inh,ClpP mod,S-ASM inh,Mito fusion yeast
CCOC(=O)COc1ccc2c(=O)c(-c3ccc(OC)c(OC)c3)c(C(=O)OCC)oc2c1,-1,12%,7%,.,-1%,3%
Cc1ccc(NC(=O)CN2CCC(C(N)=O)CC2)cc1F,-6,.,.,.,.,.
CCOc1ccc(NC(=O)Nc2cccn(Cc3ccccc3)c2=O)cc1,-1,5%,-14%,28µM*,-7%,9%
COC(=O)c1cc(C(=O)c2cc(Cl)ccc2O)coc1=N,10,11%,-12%,1%,29%,-8%
O=c1c2cc(F)ccc2sn1-c1ccccc1Cl,-43*,0%,.,-2%,.,.
CC(C)C(c1nnnn1Cc1ccccc1)N(CCCO)Cc1cc2cc3c(cc2[nH]c1=O)OCO3 (stereo not given),2,-1%,29%,32µM*,47%,1%
Cc1ccc(S(=O)(=O)CC(=O)c2cccc(-c3ccc(I)cc3)c2)cc1,2,.,.,.,.,.
COc1cccc(-c2nc(N3CCCCC3C)c3ccccc3n2)c1O (stereo not given),6,1%,-17%,0%,?,13µM*
CCN(CC)C(=O)CSc1nc(-c2cccs2)cc(-c2cccs2)c1C#N,-4,-7%,?,25µM*,i,22%
CCCOc1ccc(-c2nc(C#N)c(N3CCc4ccccc4C3)o2)cc1,-4,6%,24%,16µM*,-1%,1%
Cc1cc(N2CCC(C)CC2)nc2ccc(N3C(=O)CCC3=O)cc12,-4,-1%,-45%,40µM*,300%,-1%
CCN(C(=O)COC(=O)CCCN1C(=O)c2cccc3cccc(c23)C1=O)C1CCS(=O)(=O)C1 (stereo not given),-7,0%,6%,28µM*,1%,4%
CCCNC(=S)NNC(=O)c1cccc(N(C)C)c1,-3,.,.,.,.,.
N#Cc1ncc(-c2ccc3c(c2)OCCOCCOCCOCCOCCO3)nc1C#N,-4,3%,-9%,32µM*,6%,20µM*
CCOC(=O)c1c(C)[nH]c(C)c1C(=O)COC(=O)/C=C/c1ccc(OC)cc1,-5,6%,8%,16µM*,-7%,8%
CC(C)Cn1c(=O)c2sccc2n(CC(=O)NCC2CCCO2)c1=O (stereo not given),-3,.,.,.,.,.
CCOc1nc(-c2ccccc2)ccc1-c1noc(-c2ccncc2)n1,1,1%,17%,-25%,0%,0%
COc1cccc(CCNC(=O)Cn2c(-c3cccs3)cc3ccccc32)c1,-11,6%,23%,4%,.,.
Cc1cc(C(=O)COC(=O)c2cccs2)c(C)n1Cc1ccco1,-33*,.,.,.,.,.
COc1ccccc1NC(=O)c1ccc2c(c1)C(=O)N(Cc1ccco1)C2=O,1,0%,-33%,1%,10%,1%
COc1ccc(Br)cc1Cn1nnc(C(=O)Nc2ccc3c(c2)OCCO3)c1N,-2,7%,16%,-2%,-4%,10µM*
COc1ccc(Nc2nc(-c3c[nH]c(C(=O)N4CCCC4)c3)cs2)cc1,8,.,.,.,.,.
COC(=O)c1oc2ccc(OC)cc2c1N,0,2%,-24%,16µM*,6%,0%

# Screening data as filed in PubChem.
